Shown are actives, neighbours in structure and some others; about 1.8% of the full set was active somewhere.
CtBP-E1A blk: inhibitors of CtBP/E1A interaction | AlphaScreen GST-E1A/His-CtBP binding, 1536-well; hits give low values | 0.49% of 340,000 active | AID 651724 | activity change, % (no concentration beside the values)
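Protein mix (5X: 125 nM each GST-E1A, His-CtBP) was incubated with pinned compound 2 h at 37 deg C in dark, in 50 mM Tris pH 8.0 buffer with 300 mM NaCl. Glutathione donor and nickel acceptor beads followed; AlphaScreen signal read after 1 h.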
Six1-Eya2 blk: Six1/Eya2 interaction inhibition; 0.56% of 360,000 active; AlphaScreen GST-Six1/His-Eya2 binding, biochemical; hits give low values; activity change, % (test concentration not listed); Q15475+O00167
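Six1/Eya2 binding was read as AlphaScreen signal after compounds were pinned into GST-Six1 plus His-tagged Eya2 (5X stock 250/500 nM) in pH 8.0 Tris/NaCl/TCEP buffer, beads added, then incubated 1 h, 37 C, dark.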
PI4K2A block: PI4K2A (human) kinase inhibition. activity change, negative = inhibition, % at 76.9 µM. 0.13% of 420,000 active. purified PI4K2A, ADP-Glo luminescence, 1 h; hits give low values; in the data active means activity change below about -50%; inconclusive means mostly about -30% to -49%;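 further: -100% = wells without enzyme as full effect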
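Compounds are screened against recombinant PI4K2A using PI as substrate and ATP, the latter dispensed at 300 microM. Reactions run one hour at ambient temperature before ADP-Glo detection; full inhibition defined by wells lacking enzyme.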
pAkt inh: blocks phosphorylation of Akt; Neuro2A IGF-stimulated pAkt S473 HTRF, 20 min; hits give low values; activity change, % for hits at 50 µM; 0.32% of 360,000 active; AID 651550; in the data active means activity change below about -80%; inconclusive means mostly about -51% to -80%
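Single-point screen (50 µM final compound) in Neuro2A cells stimulated 20 min with 6 nM IGF at 37 deg C. After lysis, Ser473-phosphorylated Akt read by HTRF (ex 330 nm, em 615/665 nm) as the 665/615 ratio.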
PI5P4K alpha inh: PI5P4K alpha (human) kinase inhibition; P48426; 1.2% of 330,000 active; PI5P4Kalpha enzyme, ADP-Glo luminescence, 60 min; hits give low values; max response, %; active means max response of -50% or lower; inconclusive means between -30% and -50%; inactive means -30% or higher; further: value at the top dose of about 77 µM
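Quantitative HTS of the MLSMR library against PI5P4Kalpha with substrate. ATP added last at 5 microM final; room temperature, 60 minutes. Remaining ATP depleted, ADP converted and read as luminescence.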
* hit, by the source's call; i = inactive; ? = inconclusive; · = no result given. Unless noted, no stated cut-off is given here; in the data, active means activity change below about -65%; inconclusive means mostly about -30% to -63%; inactive means weaker than that. Unless noted, on the % scale 0 is the no-effect control and ±100 the full control effect.

SMILES	CtBP-E1A blk	Six1-Eya2 blk	PI4K2A block	pAkt inh	PI5P4K alpha inh
CC1CC(C)(C)CC2(C1)NC(=O)N(CC(=O)N1CCN(Cc3ccc(C#N)cc3)CC1)C2=O (stereo unspecified)	-14.6	3.4	2.7	i	-0.1
CCC(CC)C(=O)OCC(=O)Nc1cccc([N+](=O)[O-])c1	-8.6	-0.8	-0.9	i	5.9
COc1ccc2[nH]c3c(NCCC4=CCCCC4)ncnc3c2c1	0.4	-21.0	-4.1	i	-61.1*
CCN(CC)c1ccc2nc3c(=O)n(C)c(=O)n(C)c3nc2c1	·	·	-8.2	·	·
O=C1c2ccccc2C(=O)N1CCc1csc(NNc2nc(CCN3C(=O)c4ccccc4C3=O)cs2)n1	-1.8	-22.7	-4.8	i	-69.1*
O=C(CCN1Cc2ccccc2C1)c1ccc2c(c1)OCCO2	6.1	-1.4	8.2	i	·
COC(=O)c1cnc(SCc2ccc(Cl)cc2)n1C	2.2	24.4	1.3	i	0.5
Cc1onc(-c2ccccc2)c1C(=O)OCC(=O)N1CCCCC1	-3.4	12.3	1.9	i	7.9
Cn1c(=O)n(C)c2cc(N3CCCC3)c(NC(=O)c3cccc(F)c3)cc21	-8.3	-5.1	4.4	i	-0.1
O=C(CSc1n[nH]c(=O)[nH]c1=O)Nc1ccc(C(=O)O)cc1	·	7.1	-5.5	i	-64.4*
O=C(NCCc1ccccc1)c1nnc(Cc2cccc(F)c2)o1	·	·	-0.8	·	·
COc1ccc2nc(C)cc(SCC(=O)N/N=C/c3ccc(O)c(O)c3)c2c1	-71.8*	-72.2*	-4.2	i	-14.4
COc1cccc(/C=N/N(C)C2=NS(=O)(=O)c3ccccc32)c1O	-14.9	-20.7	-12.8	i	-3.9
COc1cc(NC(=O)c2cc3c(s2)-c2ccccc2OC3)cc(OC)c1OC	·	·	-3.1	·	·
O=C(CSc1nc2ccccc2o1)N/N=C/c1ccc(O)c(O)c1	-19.9	-24.5	-6.6	i	-89.3*
Cc1ccccc1OCCCC(=O)NCc1ccco1	55.2	20.2	4.8	-100.9%*	·
COc1ccc(N2C3=C(CC4=C2CCCC4=O)C(=O)CCC3)cc1	-5.1	-25.5	-56.3*	i	?
CCC1CCCCN1S(=O)(=O)c1ccc([N+](=O)[O-])cc1 (stereo unspecified)	?	-13.7	5.1	i	-2.0
CNC(=O)COc1ccc(Cl)c2cccnc12	·	4.3	2.5	i	-0.2
COc1cccc(C(=O)NC(=S)Nc2ccc(N3CCCC3)cc2)c1	?	-67.7*	0.4	i	-5.5
COc1cccc(-c2ncc3ccccc3c2CO)c1	0.7	3.8	3.3	i	2.1
CCCCC(=O)NC(c1ccc(N(C)C)cc1)c1ccc2cccnc2c1O (stereo unspecified)	-91.0*	-70.4*	5.6	i	-5.1
Cc1oc(C(=O)O)cc1COc1cccc2cccnc12	-71.2*	?	-6.5	i	-8.4
O=[N+]([O-])c1ccccc1/C=C/C=N/N1CCCCC1	?	-68.2*	3.5	i	0.2
COc1ccc(CN2CC(=O)N(c3ccc(C)c(C)c3)C2=S)cc1OC	-6.2	-8.2	-2.6	i	-87.4*
O=C(CCCCCNc1nc(=S)[nH]c2ccccc12)NCCc1ccc(Cl)cc1	-12.8	?	-1.7	i	-18.7
CCOC(=O)C1CCN(C(=O)CN2C(=O)c3ccccc3Sc3ncccc32)CC1	-0.4	-0.1	-5.0	i	6.1
